# Assay outcomes as filed in PubChem.
# HIF act – HIF pathway transcriptional activation | U2OS HRE-luciferase reporter, luminescence; normalized: DMSO 0%, desferrioxamine 100% | activation, % at 7.5 µM (by protocol) | 300,000 compounds, 0.32% hits | AID 1910;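 active = mean activation of at least 10% of the iron chelator positive control signal, with at least half of replicates also reaching 10%; inconclusive = mean and replicate majority disagree about reaching 10%; inactive = mean and most replicates under 10%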
# ARNT-TACC3 inh – ARNT/TACC3 interaction disruption; Q9Y6A5; AlphaScreen His-ARNT PAS-B/GST-TACC3 binding, luminescence; TACC3 fragment carries E629A point mutation; inhibition, % at 9.99 µM; 390,000 compounds, 0.66% hits; AID 623870;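 active = mean inhibition of replicates at least 50% and at least half of replicates each reaching 50%; inconclusive = half or more replicates reach 50% but mean below 50%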;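 note: 0% = complete ARNT plus TACC3 wells and 100% = ARNT alone without TACC3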
# HSF1 activator – increases HSF-1 driven luciferase reporter signal; 300,000 compounds, 1.7% hits; NIH3T3-HGL HSF-1 luciferase reporter, MG132, 8 h; 100% = twice DMSO control signal; activation, % at 9 µM;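 active = mean replicate activation of at least 50% with a set share of replicates each reaching 50%; inconclusive = only one of those two conditions met; inactive = mean below 50% and too few replicates reaching it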;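 note: 0% = median of the neutral control wells and 100% = twice that signal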
# HSF1 inhib – HSF1 inhibition | activity change, negative = inhibition, % at 7.5 µM (by protocol) | NIH3T3-HGL HSE-luciferase, MG132-induced, luminescence 8 h; hits give low values | 300,000 compounds, 0.77% hits;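 active = more than half of replicate wells show activity change below -50%, luminescence cut by over half; inconclusive = some wells, but at most half, below -50%; inactive = no replicate well below -50%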;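 note: luciferase reports HSF-1 transcriptional activity via heat shock element; 0% = median of DMSO wells and -100% = zero luminescence signal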
# HSP90 refold inh – inhibitors of HSP90 luciferase refolding in rabbit reticulocyte lysate. inhibition, % at 5.6 µM. luciferase refolding luminescence, 3 h. 290,000 compounds, 0.91% hits. AID 1789;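 active = inhibition above the screen-wide mean plus 3 SD, computed separately per campaign, cut at about 16% in these data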;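 note: 0% = DMSO wells and 100% = 60 µM geldanamycin wells; inhibitors lower the luminescence because luciferase stays unfolded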
# Numbers without * were called inactive; ? = inconclusive; . = no result shown. Most compounds without a hit are left out; they make up all but 3.1% or so of the library.
SMILES,HIF act,ARNT-TACC3 inh,HSF1 activator,HSF1 inhib,HSP90 refold inh
Cc1ccc(S(=O)(=O)Nc2ccc3c(c2)C(=O)N([C@H](C)CO)C[C@@H](C)[C@@H](CN(C)S(=O)(=O)c2ccc(C)cc2)O3)cc1,.,-13,.,.,.
C/C(Cl)=C/Cc1c(C)[nH]c2ccc(C)cc2c1=O,2,-11,58*,24,0
CCOc1ccc(NC(=S)N(CCc2ccncc2)C(C)C)cc1,1,-2,-63,-53*,3
O=C(NC1C(=O)NNC1c1ccccc1)c1ccccc1 (stereo not given),2,7,168*,116,8
N/C(=N\N=C\c1cccc(O)c1)c1nonc1N,0,-2,49,16,29*
O=C1CSC(c2cn(-c3ccccc3)nc2-c2ccc3c(c2)OCCO3)N1CCN1CCOCC1 (stereo not given),0,2,58*,14,3
Cc1ccc(S(=O)(=O)N2CCCOC2CNC(=O)C(=O)NCCCn2ccnc2)cc1 (stereo not given),0,78*,-2,-3,-8
COc1ccc(CSCCNC(=S)Nc2ccccc2)cc1Cl,0,-3,26,22,0
O=S(=O)(c1cc(Cl)ccc1Cl)N1CCC2(CC1)OCCO2,0,-6,-78,-72*,2
CNC[C@@H]1Oc2cc(C#Cc3cccc(F)c3)ccc2S(=O)(=O)N([C@H](C)CO)C[C@H]1C,.,2,.,.,.
CC(=O)Nc1cccc(NC(=O)COc2ccccc2C)c1,-13,4,30,4,0
CCCC(=O)NC(c1ccco1)c1cc(Cl)c2cccnc2c1O (stereo not given),0,1,-41,-40,8
O=C(/C=C/c1c(F)cccc1Cl)Nc1ccncc1,3,-5,69*,42,2
CO[C@H]1CN(C)C(=O)c2cc(NC(=O)c3cnccn3)ccc2OC[C@H](C)N(C)C[C@@H]1C,.,7,.,.,.
CN(CC(=O)NCCc1ccc(Cl)cc1)S(=O)(=O)c1ccc2c(c1)c(=O)n(C)c(=O)n2C,0,2,7,2,-4
COc1ccc(OCCCCn2c(CO)nc3ccccc32)cc1,0,21,-65,-54*,1
Fc1cccc(/C=N/NC(=S)Nc2ccccc2Cl)c1,4,-1,87*,52,3
COc1cc(NC(=O)c2ccccc2Cl)ccc1NC(=O)c1ccco1,2,.,71*,55,3
CCc1ccc(C2=NN(C(C)=O)C(c3ccco3)C2)cc1 (stereo not given),3,2,74*,33,1
COc1c(Br)cc(Br)cc1C(=O)O,0,-7,112*,87,1
COc1ccc(-c2cc3nc4n(c(=O)c3s2)CCCCC4)cc1,9,-7,40,18,-3
COc1ccc(OC)c(C(=O)NC2CCSc3ccccc32)c1 (stereo not given),0,5,18,10,-3
CO[C@H]1CN(C)C(=O)c2cc(NC(=O)C3CCOCC3)ccc2OC[C@H](C)NC[C@H]1C,.,35,.,.,.
O=c1c2ccccc2cnn1-c1ccc2ccccc2c1,1,-7,62*,29,4
COCCCNc1nc(=S)[nH]c2cc(OC)c(OC)cc12,-8,64*,0,0,2
SMILES,HIF act,ARNT-TACC3 inh,HSF1 activator,HSF1 inhib,HSP90 refold inh
COCC(=O)N(C)C[C@@H]1Oc2ncc(C#CC3(O)CCCC3)cc2C(=O)N([C@@H](C)CO)C[C@H]1C,.,-6,.,.,.
Cc1ccc(-c2nn[nH]n2)cc1,-1,-4,?,3,2
CC(C)CC#Cc1ccc2c(c1)O[C@@H](CN(C)Cc1cccnc1)[C@@H](C)CN([C@@H](C)CO)S2(=O)=O,.,12,.,.,.
Cc1nnc(N/N=C/c2ccc(Br)cc2)n1N,-2,-7,52*,40,0
CC(C)c1ccc(/C=N/NC(=O)C2CCCC2)cc1,3,-16,52*,27,-4
CO[C@H]1CN(C)C(=O)c2cccc(C#N)c2OC[C@@H]2O[C@H](CC[C@H]2OC)CCN(C)C(=O)[C@@H]1C,.,-7,.,.,.
COc1ccc(S(=O)(=O)Nc2ccc3c(c2)C(=O)N([C@@H](C)CO)C[C@H](C)[C@H](CN(C)C(=O)NC2CCCCC2)OCCCC[C@@H](C)O3)cc1,.,-1,.,.,.
CC(C)(C)SCCNC(=O)c1ccccc1,2,6,30,10,-3
C[C@@H]1CCCCO[C@@H](CN(C)C(=O)Nc2cccc3ccccc23)[C@H](C)CN([C@H](C)CO)C(=O)c2cc(NC(=O)Nc3ccc(C(F)(F)F)cc3)ccc2O1,.,-7,.,.,.
CCOc1ccc(CNCCCSc2ncccn2)cc1OC,-1,0,-74,-68*,-2
COc1ccc(NC(=O)N(C)C[C@@H]2Oc3c(NS(=O)(=O)c4ccc(OC)cc4)cccc3C(=O)N([C@H](C)CO)C[C@H]2C)cc1,.,0,.,.,.
CN1CCN(C(=O)C[C@@H]2CC[C@H]3[C@@H](COC[C@@H](O)CN3S(=O)(=O)c3cccc(Cl)c3)O2)CC1,.,-8,.,.,.
O=C(Cc1ccccc1)Nc1ccc(NC(=O)Cc2ccccc2)c(Cl)c1,0,2,1,-3,1
COC(=O)/C=C/c1ccc2c(c1)OCO2,-1,-7,-8,-4,-1
CCCCn1c(SCc2nc3ccccc3s2)nc2cc(S(N)(=O)=O)ccc21,2,3,75*,52,5
COCC(=O)N(C)C[C@@H]1Oc2cc(C#Cc3cccnc3)ccc2S(=O)(=O)N([C@@H](C)CO)C[C@H]1C,.,18,.,.,.
CO[C@H]1CN(C)C(=O)c2cc(NS(=O)(=O)CC(F)(F)F)ccc2OC[C@@H](C)N(CC2CCCCC2)C[C@@H]1C,.,-9,.,.,.
Cc1ccc(-c2cnc3c(c2)C(=O)N([C@@H](C)CO)C[C@H](C)[C@@H](CN(C)C(=O)Cc2ccccc2)O3)cc1,.,-2,.,.,.
O=C(O)c1cccc(NC(=O)c2ccccc2NC(=O)c2ccccc2F)c1,-1,4,-74,-68*,0
CC(C)N(Cc1cn[nH]c1-c1ccc(-c2ccccc2)cc1)Cc1nccn1C,0,16,59*,29,-2
COc1cc(/C=C2/C(=O)N(c3ccc([N+](=O)[O-])cc3)N=C2N2CCOCC2)ccc1O,0,3,-6,-2,5
COc1ccc(-n2cccc2/C=C2/NC(=O)N(c3cccc(Cl)c3)C2=O)cc1,3,-4,-66,-63*,5
CCOC(=O)c1c(-c2ccccc2)cn2c(C)cc(C)nc12,3,-4,59*,24,-2
